Reference: PubChem BioAssay AID720597 (Broad Institute, 2013)
Results with a measured potency or affinity are listed apart. The source made the active and inactive calls.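 Rule for the calls: active = fitted half-maximal dose no more than twice the top valid tested dose, for compounds that lower signal; inconclusive = fit invalid, or curve flat with activity between -70 and -30; inactive = potency past limit, curve flat within ±30, or signal increasing.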

molecular target: NAD-dependent protein deacylase sirtuin-5, mitochondrial (Homo sapiens) (UniProt Q9NXA8); test: blockers of sirtuin-5 peptide desuccinylation – biochemical, fluorescence imaging, cherry-pick, set 6, dose response (AID 720597); conditions: Purified SirT5, succinyl-peptide-AMC/trypsin fluorescence; series mostly up to 15 µM; activity change, negative = inhibition: at the top concentration;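 note: lower AMC signal can also come from blocking the trypsin step; 0% = median of neutral control wells and -100% = median of positive control wells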
Sequence (Q9NXA8 whole entry, looked up): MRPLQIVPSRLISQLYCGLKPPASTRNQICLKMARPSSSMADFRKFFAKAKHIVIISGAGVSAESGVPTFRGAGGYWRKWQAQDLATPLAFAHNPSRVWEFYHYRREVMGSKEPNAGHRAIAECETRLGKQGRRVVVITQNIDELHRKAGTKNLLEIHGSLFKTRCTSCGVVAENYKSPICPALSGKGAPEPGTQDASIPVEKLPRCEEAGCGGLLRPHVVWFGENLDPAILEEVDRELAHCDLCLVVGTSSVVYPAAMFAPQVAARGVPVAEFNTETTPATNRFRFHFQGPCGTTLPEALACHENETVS

SMILES	activity change, negative = inhibition
C[C@@H]1CN([C@H](C)CO)C(=O)c2cccc(NC(=O)C3CCCCC3)c2O[C@@H]1CN(C)CC1CC1	-16.1% (inactive)
CCCNC(=O)N1[C@@H]2Cn3c(cccc3=O)[C@H]1[C@@H](C(=O)N1CCC(Cc3ccccc3)CC1)[C@@H]2CO	2.68% (inactive)
O=C(Nc1cc(F)ccc1F)N1CC(=O)N2[C@H](C1)[C@@H](c1ccc(C#CC3CCCCC3)cc1)[C@@H]2CO	8.23% [at 3.8 µM] (inactive)
CC(C)NC(=O)N1CCCCN2[C@H](C1)[C@@H](c1ccc(C#CC3CC3)cc1)[C@@H]2CO	-14.1% (inactive)
COc1ccc(NC(=O)Nc2cccc3c2O[C@@H](CN(C)Cc2ccc(C(F)(F)F)cc2)[C@@H](C)CN([C@H](C)CO)C3=O)cc1	-31.3% (inactive)
COc1cccc(NC(=O)N2CC(=O)N3[C@H](CO)[C@H](c4ccc(C#CCC5CCCC5)cc4)[C@@H]3C2)c1	-10.9% (inactive)
COc1ccc(C#Cc2ccc([C@H]3[C@@H](CO)N4C(=O)CN(C(C)=O)C[C@H]34)cc2)cc1	-18.8% (inactive)
C[C@@H]1CN([C@@H](C)CO)C(=O)c2cc(NC(=O)Nc3cccc4ccccc34)ccc2O[C@@H](C)CCCCO[C@@H]1CN(C)S(=O)(=O)c1ccc(Cl)cc1	7.77% (inactive)
CCCN1C[C@H](C)[C@@H](OC)CN(C)C(=O)c2cc(NS(=O)(=O)c3ccccc3)ccc2OC[C@H]1C	-6.09% (inactive)
Cc1ccc(S(=O)(=O)N(C)C[C@H]2OCCCC[C@@H](C)Oc3ccc(NS(=O)(=O)c4ccccc4)cc3C(=O)N([C@H](C)CO)C[C@H]2C)cc1	-8.87% (inactive)
C[C@@H]1CN([C@@H](C)CO)C(=O)Cc2cc(NS(=O)(=O)c3ccc(Cl)cc3)ccc2O[C@H]1CN(C)Cc1ccc(Oc2ccccc2)cc1	-16.6% (inactive)
CO[C@H]1CN(C)C(=O)c2cccc(C#N)c2OC[C@H]2O[C@H](CC[C@@H]2OC)CCN(C)C(=O)[C@H]1C	17.8% (inactive)
COc1ccc(C#Cc2ccc([C@@H]3[C@H]4CN(C(=O)c5cccnc5)CC(=O)N4[C@H]3CO)cc2)cc1	4.01% (inactive)
Cc1ccc(S(=O)(=O)N[C@H]2CC[C@@H](CCn3cc(C(C)C)nn3)O[C@H]2CO)cc1	-10.1% (inactive)
CCOC(=O)N(C)C[C@@H]1OCc2ccccc2-c2ccccc2C(=O)N([C@@H](C)CO)C[C@H]1C	12.9% (inactive)
COc1ccc(S(=O)(=O)Nc2ccc3c(c2)C(=O)N([C@@H](C)CO)C[C@@H](C)[C@H](CN(C)Cc2ccc(C(F)(F)F)cc2)OCCCC[C@@H](C)O3)cc1	-24.5% (inactive)
C[C@@H]1CN([C@@H](C)CO)S(=O)(=O)c2ccc(-c3cccc(F)c3)cc2O[C@@H]1CN(C)S(=O)(=O)c1ccc(F)cc1	-17.7% (inactive)
Cc1ccc(S(=O)(=O)Nc2ccc3c(c2)C(=O)N([C@@H](C)CO)C[C@H](C)[C@@H](CN(C)S(=O)(=O)c2ccc(F)cc2)OCCCC[C@@H](C)O3)cc1	-1.33% (inactive)
CC(C)NC(=O)N(C)C[C@H]1Oc2ccc(NC(=O)Cc3ccccc3)cc2C(=O)N([C@H](C)CO)C[C@@H]1C	8.2% (inactive)
C[C@@H]1CCCCO[C@@H](CN(C)Cc2ccc(Cl)c(Cl)c2)[C@@H](C)CN([C@H](C)CO)C(=O)c2cc(NC(=O)CCCCCC(=O)Nc3ccccc3N)ccc2O1	13% (inactive)
Cc1ccc(S(=O)(=O)Nc2ccc3c(c2)C(=O)N([C@@H](C)CO)C[C@H](C)[C@@H](CN(C)Cc2ccc(C(F)(F)F)cc2)OCCCC[C@H](C)O3)cc1	-12.4% (inactive)
C[C@H]1CN([C@@H](C)CO)C(=O)c2c(c3ccccc3n2C)-c2ccccc2CO[C@H]1CN(C)Cc1ccccc1	11.1% (inactive)
Cn1cnc(CCNC(=O)C[C@@H]2CC[C@@H]3[C@H](COC[C@H](O)CN3C(=O)C3CCCC3)O2)c1	-18.6% (inactive)
Cc1ccc(S(=O)(=O)Nc2ccc3c(c2)C(=O)N([C@@H](C)CO)C[C@H](C)[C@@H](CN(C)C(=O)Nc2ccc(C(F)(F)F)cc2)OCCCC[C@@H](C)O3)cc1	20.9% (inactive)
O=S(=O)(NC[C@@H]1CC[C@H]2[C@H](CN2Cc2cccc(-c3ccccn3)c2)O1)c1ccccc1	1.68% (inactive)
C[C@H]1CN([C@@H](C)CO)C(=O)c2ccccc2-c2ccccc2CO[C@@H]1CN(C)C(=O)Nc1ccccc1C(F)(F)F	7.56% (inactive)
CO[C@H]1CN(C)C(=O)c2cc(NC(=O)c3ccccc3F)ccc2OC[C@@H](C)NC[C@@H]1C	0.898% (inactive)
C[C@H](CO)N1C[C@H](C)[C@H](CN(C)C(=O)NC2CCCCC2)Oc2cc(/C=C/c3ccccc3)ccc2S1(=O)=O	16.9% (inactive)
